# Unmarked numbers belong to inactive results. Results filed as inconclusive are left out. A call without a number means that no potency is given here. The source made the active and inactive calls. Calls follow the shape of the dose curve; as a rule, active = well fitted curve in the direction sought with a large enough effect; inconclusive = small, poorly fitted or top-dose-only effect, or another doubt; inactive = no such curve, though single readings can be large; an effect the other way counts as inactive or inconclusive.
# Experiments:
# [1] = target: Glutathione peroxidase 1 (Homo sapiens) (UniProt P07203); experiment: Primary qHTS Assay for Inhibitors of Recombinant Selenoprotein Glutathione Peroxidase 1 (GPX1) (AID 1845191); also: nearly all actives have a fitted effect of over 65% in size
# Chain of Glutathione peroxidase 1 (Homo sapiens) (P07203 whole entry, looked up): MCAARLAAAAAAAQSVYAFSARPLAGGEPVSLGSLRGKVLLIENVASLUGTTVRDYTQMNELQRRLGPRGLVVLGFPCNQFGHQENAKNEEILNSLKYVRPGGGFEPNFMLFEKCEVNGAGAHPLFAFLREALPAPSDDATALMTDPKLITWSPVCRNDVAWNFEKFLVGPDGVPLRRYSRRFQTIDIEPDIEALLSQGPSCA
# Summary of the method: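 10 nM GPX1 + cpd, 30 min RT; start w/ 1 mM GSH, 0.5 mM cumene hydroperoxide, 0.5 mM NADPH, 100 nM GR, 0.01% BSA; buffer 50 mM Tris-HCl pH 7.5, 2 mM EDTA, 150 mM NaCl; Fl 340/450, 0 & 15 min.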
# [2] = target: Phospholipid hydroperoxide glutathione peroxidase GPX4 (Homo sapiens) (UniProt P36969); experiment: Primary qHTS Assay for Inhibitors of Recombinant Selenoprotein Glutathione Peroxidase 4 (GPX4) (AID 1845192); also: nearly all actives have a fitted effect of over 65% in size; as to activity change, negative = inhibition: series mostly up to about 50 µM
# Chain of Phospholipid hydroperoxide glutathione peroxidase GPX4 (Homo sapiens) (P36969 whole entry, looked up): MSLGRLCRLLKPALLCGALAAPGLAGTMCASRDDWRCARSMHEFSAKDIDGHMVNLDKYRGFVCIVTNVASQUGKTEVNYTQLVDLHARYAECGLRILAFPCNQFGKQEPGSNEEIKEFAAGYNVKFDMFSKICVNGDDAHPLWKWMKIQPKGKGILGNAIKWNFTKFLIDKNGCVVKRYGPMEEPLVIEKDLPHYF
# Summary of the method: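 NADPH consumption, followed by fluorescence at 340/450 nm between 0 and 15 min, reports GPX4 activity via coupled glutathione reductase (100 nM). Enzyme 200 nM was pre-exposed to compound 30 min; 0.5 mM cumene hydroperoxide and 1 mM GSH served as substrates.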
# [3] = target: Luciferin 4-monooxygenase (Photinus pyralis) (UniProt P08659); experiment: Primary firefly luciferase (FLuc) qHTS assay for identification of artifact compounds. (AID 1845220); also: nearly all actives have a fitted effect of over 60% in size; also: potency is read from the fitted curve at half-maximal effect; as to activity change, negative = inhibition: series mostly up to about 54 µM
# Summary of the method: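 Compounds sat 15 min at room temperature with 10 uM luciferin and 10 uM ATP (pH 7.6 Tris acetate). Firefly luciferase (10 nM final) was then added, and luminescence was read 5 min later. Data normalized to no-enzyme and DMSO controls were Hill-fitted.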
# [4] = Primary fluorescence-based thiol-reactive (MSTI) qHTS assay for identification of artifact compounds. (AID 1845221);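 also: series mostly up to about 54 µM; thiol-reactive compounds lower the probe fluorescence signal; nearly all actives have a fitted effect of over 65% in size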
# Summary of the method: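 Reactivity toward the thiol probe MSTI (4 uM) is scored by fluorescence at Ex/Em 525/598 nm after 1 h at room temperature. Acetyl-MSTI and MSTI define the activity scale.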
# [5] = tested on: Nanoluciferase (engineered Oplophorus gracilirostris luciferase); experiment: Primary Nanoluciferase (NLuc) qHTS assay for identification of artifact compounds. (AID 1845222); also: series mostly up to about 54 µM
# Summary of the method: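 Luminescence from secreted NLuc (filtered, 1:55-diluted S16 cell medium) read 5 min after Nano-Glo substrate; compounds preincubated 15 min, RT. Hill fits of inhibition normalized to DMSO and no-enzyme.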
# [6] = Primary redox qHTS assay for identification of artifact compounds. (AID 1845223)
# Summary of the method: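 Amplex Red (25 uM) and HRP (250 mU/mL) in HBSS, with compounds for 15 min, then 250 uM DTT for 30 min, room temperature, dark. Fluorescence 525/598 nm read; normalized to DMSO and 10 uM DA3003; Hill fit.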
SMILES,Potency [1],Potency [2],Potency [3],Potency [4],Potency [5],Potency [6],outcome [1],"activity change, negative = inhibition [2]",outcome [3],"activity change, negative = thiol reactive [4]","activity, negative = inhibition [5]",redox activity (% of DA3003) [6]
COc1cc(C(C)=O)c(OC)c2c1OC(C)(C)C=C2,inactive,inactive,inactive,inactive,inactive,inactive,,,,,,
Cc1nc2ccc(-n3ncc(C(=O)c4cc5ccccc5[nH]4)c3N)cc2[nH]1,inactive,inactive,3.38 µM (active),inactive,inactive,inactive,,,,,,
O=C(CN1C2=NCCN2c2ccccc21)c1ccc(-c2ccccc2)cc1,inactive,inactive,inactive,inactive,inactive,inactive,,,,,,
COc1c(C(O)CC(C)C)ccc2c1C(=O)OCc1cc(C)cc(O)c1O2 (configuration not stated),inactive,inactive,inactive,inactive,inactive,inactive,,,,,,
CC(C)CCCCC(=O)N[C@@H](CO)C(=O)N[C@@H](CC(C)C)C(=O)[C@@]1(CO)CO1,inactive,inactive,inactive,inactive,inactive,inactive,,,,,,
NS(=O)(=O)c1ccc(N2CCN(CC[C@@H]3OCCc4ccccc43)CC2)cc1,inactive,inactive,inactive,inactive,inactive,inactive,,,,,,
CC(C)c1ccc(NC(=O)Cn2cnc3c2c(=O)n(C)c(=O)n3C)cc1,inactive,inactive,inactive,inactive,inactive,inactive,,,,,,
CN(C)N(C)C(=O)[C@@]1(Cc2ccccc2)CCCN(C(=O)[C@@H](Cc2c[nH]c3ccccc23)NC(=O)C(C)(C)N)C1,inactive,inactive,inactive,inactive,inactive,inactive,,,,,,
CC(C)(C)c1ccc2c(c1)CC[C@H]2NC(=O)Nc1cccc2[nH]ncc12,inactive,inactive,inactive,inactive,inactive,inactive,,,,,,
CCCCCCCCn1cc(CN(CC)CC)c2cc(-c3cnc(N)nc3)ccc21,inactive,inactive,inactive,inactive,inactive,inactive,,,,,,
CNc1cc2[nH]c(=O)n(-c3ccc(NC(=O)NS(=O)(=O)c4ccc(Cl)s4)cc3)c(=O)c2cc1F,inactive,inactive,inactive,inactive,inactive,inactive,,,,,,
Cn1c(SCC(=O)N2CCC[C@H]2C(=O)Nc2ccccc2-c2ccccc2)nc2ccccc21,inactive,inactive,inactive,inactive,inactive,inactive,,,,,,
CCCC(CCC)C(=O)Nc1ccn([C@@H]2O[C@H](CO)[C@@H](O)C2(F)F)c(=O)n1,inactive,inactive,inactive,inactive,inactive,inactive,,,,,,
Fc1ccc(-c2nc(C3CCNCC3)sc2-c2ccnc(NC3CC3)n2)cc1,inactive,inactive,inactive,inactive,inactive,inactive,,,,,,
COc1ccc2c(c1O[C@H]1CCNC1)CCC2,inactive,inactive,inactive,inactive,inactive,inactive,,,,,,
COC(=O)c1cc(Br)cnc1N1CCC(NC2CCCCC2)C(O)C1 (configuration not stated),inactive,inactive,inactive,inactive,inactive,inactive,,,,,,
C#CCCCn1cc(-c2cccc3c2N[C@H](C)CC(=O)N3)cn1,inactive,inactive,inactive,inactive,inactive,inactive,,,,,,
CCOC(=O)C1(CCOc2ccccc2)CCN(Cc2ccc(O)c(Cl)c2)CC1,inactive,inactive,inactive,inactive,inactive,inactive,,,,,,
CC(=O)c1ccc2c(c1)[C@H](NC(=O)c1ccc(F)c(Cl)c1)[C@H](O)C(C)(C)O2,inactive,inactive,inactive,inactive,inactive,inactive,,,,,,
CC1=CC2/C=C(\C)CCC(O)C(=O)C(O)CC(=O)C23C(=O)NC(CC(C)C)C3C1C (configuration not stated),inactive,inactive,inactive,inactive,inactive,inactive,,,,,,
CC(=O)O[C@@H]1[C@H](O[C@@H]2O[C@@H](CO)[C@H](O)[C@H]2O)[C@@H](O[C@@H]2O[C@@H](C)[C@H](O[C@@H]3OC[C@@H](O)[C@H](O)[C@H]3O)[C@@H](O)[C@H]2O)[C@H](OC(=O)[C@]23CCC(C)(C)C[C@H]2C2=CCC4[C@@]5(C)CC[C@H](O[C@@H]6O[C@H](C(=O)O)[C@@H](O)[C@H](O)[C@H]6O[C@@H]6O[C@H](CO)[C@H](O)[C@H](O)[C@H]6O)[C@@](C)(C=O)C5CC[C@@]4(C)[C@]2(C)C[C@H]3O)O[C@@H]1C (some centres not stated),,,,,,,inactive [at 9.52 µM],-0.242% [at 9.73 µM],inactive [at 11.6 µM],435% [at 11.5 µM],0% [at 11.6 µM],9.67% [at 11.5 µM]
O=C(NCCCN1CCOCC1)c1cnn2c(-c3ccccc3)cc(-c3ccccc3)nc12,inactive,inactive,inactive,inactive,inactive,inactive,,,,,,

# Source: PubChem BioAssay (NCATS)
